# Assay outcomes (PubChem BioAssay)
# Compounds with a hit are over-represented: about 0.86% of the library has one in this group of screens.
# AmpC detergent = inhibitors of E. coli AmpC beta-lactamase with detergent. P00811. AmpC hydrolysis of nitrocefin, absorbance 480 nm, 0.01% Triton. Potency, µM (doses to about 114 µM), inactives show at the top dose activity change, negative = inhibition, actives largely listed as inhibitors. 370,000 compounds, 0.041% hits. AID 485294;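 note: 0% = no-compound wells and -100% = no-enzyme wells; nearly all actives have a fitted effect of over 25% in size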
# Target sequence (P00811 whole entry, looked up): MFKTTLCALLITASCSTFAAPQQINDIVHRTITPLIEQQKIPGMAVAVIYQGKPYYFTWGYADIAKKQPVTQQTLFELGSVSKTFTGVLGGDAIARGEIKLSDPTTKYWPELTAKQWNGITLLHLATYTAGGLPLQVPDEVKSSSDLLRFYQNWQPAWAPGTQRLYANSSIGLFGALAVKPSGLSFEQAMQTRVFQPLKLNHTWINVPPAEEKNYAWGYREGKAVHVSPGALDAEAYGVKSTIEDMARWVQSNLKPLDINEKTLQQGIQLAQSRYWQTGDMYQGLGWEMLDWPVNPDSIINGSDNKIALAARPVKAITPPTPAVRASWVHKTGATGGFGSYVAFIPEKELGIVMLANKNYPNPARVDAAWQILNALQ
#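 20 mM phosphate pH 7.0 + 0.01% (detergent screen) or 0.0001% Triton X-100; 5.3 nM AmpC reagent; cpd preinc 15 min RT; nitrocefin (800 uM stock) to start; A480 q20 s × 4 min; Activity was normalised to no-enzyme and no-compound control wells.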
# AMA1 RON2 block = AMA1-RON2 (P. falciparum) interaction inhibition. AlphaScreen AMA1-biotinylated RON2 peptide binding. Potency, µM (highest dose often 58.2 µM), for the others: at the highest dose activity change, negative = inhibition, hits mostly inhibitors. 360,000 compounds, 0.2% hits;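 note: 0% = vehicle wells and -100% = peptide control; nearly all actives have a fitted effect of over 45% in size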
#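 AMA1 (3D7) with his tag at 25 nM final met compounds first, then biotinylated RON2 peptide at 25 nM; detection used donor plus acceptor beads, 10 µg/mL apiece, read by AlphaScreen after 30 min at room temperature.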
# AmpC inh no detg = inhibitors of E. coli AmpC beta-lactamase without detergent. P00811. 330,000 compounds, 0.52% hits. Potency, µM (doses to about 57.1 µM), for inactives: top-dose activity change, negative = inhibition, usual class: inhibitors. AID 485341. AmpC nitrocefin hydrolysis, absorbance 480 nm, 0.0001% Triton;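 note: plate controls were no compound for no effect and no enzyme for full effect; nearly all actives have a fitted effect of over 20% in size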
#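 20 mM phosphate pH 7.0 + 0.01% (detergent screen) or 0.0001% Triton X-100; 5.3 nM AmpC reagent; cpd preinc 15 min RT; nitrocefin (800 uM stock) to start; A480 q20 s × 4 min; Activity was normalised to no-enzyme and no-compound control wells.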
# NS1 function inh = inhibitors of influenza NS1 protein function. Potency, µM (top dose mostly 46.1 µM), inactives show at the highest dose activity, positive = more growth. 270,000 compounds, 0.4% hits; calls by dose curve; note: actives are rising curves; nearly all actives have a fitted effect of over 50% in size
#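 S. cerevisiae expressing influenza A NS1, grown in glucose, washed, then diluted 1:100 into pH 6.0 -URA galactose medium with 23 nl compound. Growth recovery read as OD600; NS1-free strain serves as control.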
# * marks the source's active call; other numbers are inactive results; ? = inconclusive; nt = no result shown; [ ] = another dose, or the depositor's remark. Unless noted, calls come from the whole dose curve; as a rule, active = well fitted curve in the direction sought with a large enough effect; inconclusive = small, poorly fitted or top-dose-only effect, or another doubt; inactive = no such curve, though single readings can be large; an effect the other way counts as inactive or inconclusive. Potency is the fitted concentration of half-maximal effect.
SMILES,AmpC detergent,AMA1 RON2 block,AmpC inh no detg,NS1 function inh
CN(C)c1ccc(-n2cccc2/C=C/[N+](=O)[O-])cc1,-3.1%,7.08µM*,-20.9%,nt
Cc1ccc(NC(=O)CSc2nc(O)cc(=O)n2-c2ccc(C)cc2)cc1,10.7%,-0.3%,12.6µM*,18.2%
CN(Cc1c(C(=O)N/N=C/c2cccc(Cl)c2)nnn1-c1nonc1N)c1ccccc1,4.7%,-10.9%,14.1µM*,4.3%
COC(=O)c1sccc1S(=O)(=O)Nc1ccc(S(N)(=O)=O)cc1,-7.0%,-16.2%,-10.0%,-1.1%
COc1ccc(Cl)cc1NC(=O)COc1ccc(S(=O)(=O)N2CCOCC2)cc1C,28.2µM*,0.1%,-19.0%,4.3%
Cc1ccc(N)c(C(=O)c2ccc(Br)cc2)c1,2.9%,15.8µM*,-3.4%,nt
CCOC(=O)C1C2C=CC3(CN(c4ccc(Cl)c(F)c4)C(=O)C13)O2 (stereo not given),-10.5%,16.0%,-9.9%,?
CC(=O)N1c2ccccc2N=C(c2ccc3c(c2)OCO3)C1C(=O)NCc1ccccc1 (stereo not given),nt,-7.3%,nt,nt
Nc1cc(-c2ccc(Br)cc2)nn1S(=O)(=O)c1cccc2nsnc12,?,-27.6%,-51.8%,23.6%
CCC(c1nnnn1CC1CCCO1)N(CCN1CCOCC1)Cc1cc2cc(C)ccc2[nH]c1=O (stereo not given),5.5%,30.3%,44.8%,2.24µM*
CCOc1ccc(CSc2nc(C)cc(COC)c2C#N)cc1OCC,-7.1%,8.8%,87.1%,3.4%
COc1ccc(C(O)c2nc(-c3cccc(O)c3)cs2)cc1 (stereo not given),nt,-4.0%,nt,nt
CCOC(=O)c1sc(NC(=O)Cn2nnc3sc4c(c3c2=O)CCC(C(C)(C)C)C4)nc1C (stereo not given),-10.0%,-11.2%,3.55µM*,13.8%
CN(Cc1c(C(=O)N/N=C/c2ccccc2)nnn1-c1nonc1N)c1ccccc1,-13.5%,43.6%,-42.7%,-0.9%
Cc1ccc(/C=C/C(=O)c2ccccc2O)cc1,0.2%,?,-24.9%,-9.4%
Cc1cccc(NC(=O)CN2C(=O)S/C(=C\c3ccc(O)c([N+](=O)[O-])c3)C2=O)c1,0.6%,-14.9%,-42.3%,nt
O=C(CS(=O)(=O)c1c[nH]c2ccccc12)NC1CCCCC1,-12.2%,-2.2%,0.501µM*,-1.5%
O=C(/C=C\NCC(=O)c1ccccc1)c1ccc(F)cc1,1.1%,-10.2%,17.8µM*,-3.6%
CCc1ccccc1NC(=O)Nc1cc(C(=O)NCc2ccc(C)cc2)ccc1N1CCCC1,11.6%,nt,nt,nt
COc1ccc(N2CCN(c3ncnc4scc(-c5ccc(C)cc5)c34)CC2)cc1,-9.2%,10.8%,17.0%,7.4%
NS(=O)(=O)c1ccc(Nc2nc(-c3ccc(F)cc3)cs2)cc1,5.0%,-16.0%,-39.3%,nt
COc1cccc(C(=O)NC(=S)Nc2ccc(N3CCCC3)cc2)c1,-2.6%,25.1µM*,-31.8%,12.9%
COc1cc(NC(=O)CN2C(=O)NC(C)(CC(C)C)C2=O)cc(OC)c1 (stereo not given),1.6%,-0.9%,0.891µM*,5.6%
O=C1CCC/C(=N/NC(=O)c2cc(NS(=O)(=O)c3cccs3)cc(NS(=O)(=O)c3cccs3)c2)C1,-4.0%,50.1%,11.2µM*,24.8%
CCN1CCN(C(=O)c2cc3c(=O)n(C)c4ccccc4c3n2C)CC1,?,17.8%,11.2µM*,-10.1%
SMILES,AmpC detergent,AMA1 RON2 block,AmpC inh no detg,NS1 function inh
CCOc1ccc(-c2nnc(SCC(=O)c3ccc(F)cc3)n2-c2ccccc2)cc1,0.8%,nt,nt,nt
CCOC(=O)C1=CCC(c2cccc(C)c2)N(S(=O)(=O)c2ccc(C)cc2)C1 (stereo not given),nt,15.0%,nt,nt
COc1ccc(NC2=NCC(C)S2)cc1 (stereo not given),-9.6%,3.6%,-10.5%,1.2%
O=C(c1ccco1)N1CCN(Cc2cc(=O)c(OCc3ccccc3F)co2)CC1,-8.7%,9.0%,-1.9%,nt
Cc1ccc(NC(=O)CN2CCN(Cc3ccccc3)CC2)c(Br)c1,7.6%,20µM*,184.6%,6.5%
NC(=O)c1nsc(C(=O)N(c2cccc(F)c2)C(C(=O)NCc2ccccc2)c2ccc(O)cc2)c1N (stereo not given),-6.5%,8.0%,7.94µM*,0.9%
O=C1c2ccccc2C(c2nnnn2Cc2ccccc2)N1Cc1ccc2c(c1)OCO2 (stereo not given),nt,-9.6%,nt,nt
O=C(/C=C\NCC(=O)c1ccccc1)c1ccc2ccccc2c1,0.7%,7.8%[11.6 µM],-44.1%,-0.2%
